For 40 compounds, outcome and AC50 results are on record in PubChem BioAssay (EPA / NIEHS).

Active and inactive are the calls of the source. Rule for the calls: active = hit-call score of the fitted dose curve at least 0.9, where 1 is the maximum; inactive = score below 0.9.

The assay is described as follows: BSK_LPS_SRB: Viability Assessment in the BioMAP Diversity Plus: LPS Assay (AID 2283079).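 Note: fitted in both directions against DMSO so loss or gain of signal counts.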 Conditions: primary human HUVEC with PBMC. The protocol: BSK_LPS is a cell-based, multiplexed-readout assay that uses umbilical vein endothelium and peripheral blood mononuclear cells, a human vascular primary cell co-culture, with measurements taken at 24 hours after chemical dosing in a 96-well plate.BSK_LPS_SRB is an assay component measured in the BSK_LPS assay. It measures 0.1% sulforhodamine related to cell death using Sulforhodamine staining technology.Data from the assay component BSK_LPS_SRB was analyzed into 1 assay endpoint. This assay endpoint, BSK_LPS_SRB, was analyzed with bidirectional fitting relative to DMSO as the negative control and baseline of activity. Using a type of viability reporter, gain or loss-of-signal activity can be used to understand changes in the signaling. Furthermore, this assay endpoint can be referred to as a primary readout, because this assay has produced multiple assay endpoints where this one serves a signaling function. To generalize the intended target to other relatable targets, this assay endpoint is annotated to the cell morphology intended target family, where the subfamily is cell conformation.
The levels of cell surface (or secreted, indicated by the prefix "s") biomarker endpoints were measured by ELISA. Overt cytotoxicity to cells in confluent adherent cultures (all systems other than the BT system) was assessed by measuring total protein levels using sulforhodamine B (SRB) staining in parallel cultures at the time of biomarker measurements, indicated as SRB endpoints. For proliferation assays for adherent cell types, individual cell types are cultured at sub-confluence and relative cell numbers quantified by SRB staining at time points optimized for each system (48 h: 3C and CASM3C systems; 72 h: BT and HDF3CGF systems; 96 h: SAg system). SRB was performed by staining cells with 0.1% SRB after fixation with 10% TCA and reading wells at 560 nm.Viability and proliferation of PBMC (T cells) was quantified by Alamar Blue reduction for the SAg and BT systems. For PBMC viability (referred to as PBMC Cytotoxicity within the assay endpoint names), cells were plated (75,000/well in a 96-well plate) and then chemical samples added for 1 h before addition of activators, SEB and TSST-1 (20 ng/mL final concentration each). Cells were incubated for 90 h. Then, Alamar Blue (20 uL/well) (Invitrogen, Cat DAL1100) was added for 6 h, and the plates were read with a fluorescence microplate reader at 546/580 nm (excitation/emission). For PBMC proliferation, cells were plated and activated as above but incubated for only 16 h prior to addition of Alamar Blue. Plates were read after 6 h.
As to `CCCCC(CC)CO` (stereo not given), the outcome was inactive.
With `Cc1c(C)c2c(c(C)c1O)CCC(C)(COc1ccc(CC3SC(=O)NC3=O)cc1)O2` (stereo not given), the AC50 was 26.3 µM (active).
Take `S=c1[nH]c2ccccc2s1`: the result was inactive.
As to `Cc1cc(SC2=C(O)C[C@@](CCc3ccc(N)cc3)(C(C)C)OC2=O)c(C(C)(C)C)cc1CO`, the outcome was inactive.
Take `NC(=Nc1ccccc1)Nc1ccccc1`: the result was inactive.
Turning to `CCCC(=O)O`, the outcome was inactive.
Regarding `CC1=C(C)S(=O)(=O)CCS1(=O)=O`, the outcome was inactive.
Still for that read-out and setting: the value for `CC(N)=O` was “inactive”; that for `Cc1ccc(C(C)(C)C)c(O)c1` was “inactive”.
Regarding `NCCOCCOCCN`, the result was inactive.
For `Oc1ccc(O)cc1`, the outcome was inactive.
Same read-out and setting: with `CCc1cc(C2=C(C(=O)O)N(c3ccccc3C(F)(F)F)S(=O)(=O)c3ccccc32)cc2c1OCO2` the entry was “inactive”; with `CSc1ccc(Oc2ccc(S(N)(=O)=O)cc2CN(C)C)cc1C`, “inactive”; with `CC(C)c1cccc(C(C)C)c1NC(=O)NS(=O)(=O)c1cc(C(C)(C)O)co1`, “inactive”.
`CO[C@@H]1COCC[C@@H]1N[C@@H]1CC[C@@](C(=O)N2CCc3ncc(C(F)(F)F)cc3C2)(C(C)C)C1`: the result was inactive.
In the case of `CC(=O)S[C@H](C(=O)N[C@H]1Cc2ccccc2[C@H]2CCC[C@@H](C(=O)O)N2C1=O)C(C)C`, the outcome was inactive.
With `Cc1occc(=O)c1O`, the outcome was inactive.
Take `CC(=O)CC(c1ccccc1)c1c(O)c2ccccc2oc1=O` (stereo not given): the result was inactive.
In the case of `O=C(N[C@@H](c1ccccc1)[C@@H]1CCCCN1)c1cccc(C(F)(F)F)c1Cl`, the AC50 was 23.4 µM (active).
Take `CCCCCCCCCCCCCCCCO`: the result was inactive.
On the same count and under the same terms, the value for `CC(C)(O)c1ccc(CNC(=O)c2cccnc2Oc2ccc(F)cc2)cc1` was “inactive”; that for `CCCCc1nc2cccnc2n1Cc1ccc(-c2ccccc2-c2nnn[nH]2)cc1` was “inactive”.
As to `Nc1nc(=S)c2[nH]cnc2[nH]1`, the result was inactive.
`CN(C)C(=O)NC1(c2ccccc2)CCN(CC[C@@]2(c3ccc(F)c(F)c3)CN(C(=O)c3ccccc3)CCO2)CC1`: the outcome was inactive.
Turning to `O=NO`, the outcome was inactive.
Same read-out and setting: the value for `CS(=O)(=O)c1ccc([C@@H](C[C@H]2CCC(=O)C2)C(=O)Nc2cnccn2)cc1Cl` was “inactive”; that for `CN(C)CCCN(C)CCCN(C)C` was “inactive”.
As for `CCN(CC)CCOc1ccc(C(=C(Cl)c2ccccc2)c2ccccc2)cc1`, the AC50 is 10.4 µM (active).
On to `COc1ccc(C(=O)Nc2nc3ccccc3c(NCc3ccccc3)c2C#N)cc1`, for which the outcome was inactive.
Take `O=C(O)c1[nH]n(-c2ccc(S(=O)(=O)O)cc2)c(=O)c1N=Nc1ccc(S(=O)(=O)O)cc1`: the result was inactive.
Consider `CCCCC(CC)COP(=O)(OCC(CC)CCCC)OCC(CC)CCCC` (stereo not given), for which the result was inactive.
As for `COC(=O)CCC(=O)OC`, the outcome was inactive.
On to `O=C(Oc1ccccc1)c1cccc(C(=O)Oc2ccccc2)c1`, for which the outcome was inactive.
In the case of `CC1(C)C(=O)NC(=O)N1CO`, the outcome was inactive.
Same read-out and setting: with `CC(C)NCC(O)c1ccc(O)c(O)c1` (stereo not given) the entry was “inactive”; with `CN(C)C(=O)NC1(c2ccccc2)CCN(CCC[C@]2(c3ccc(Cl)c(Cl)c3)CCCN(C(=O)c3ccccc3)C2)CC1`, “inactive”; with `C/C=C/C=C/C(=O)O`, “inactive”.
For `CC(C)(C)c1ccccc1`, the outcome was inactive.
For the compound `CCCCCCCCCCCCCCOS(=O)(=O)O`, the result was inactive.
Consider `O=C1OC(c2ccc(O)cc2)(c2ccc(O)cc2)c2ccccc21`, for which the AC50 was 31.9 µM (active).

A word on the AC50: it is the concentration at which the activity in the assay is half-maximal.
